Screening data (PubChem BioAssay)
This is a sample that favours compounds with a hit; in the whole collection about 3.2% have one here.
LMNA splice mod = qHTS Assay for Modulators of Lamin A Splicing | Potency, µM (top dose mostly 46.1 µM), actives largely listed as inhibitors | HeLa LMNA splicing GFP/RFP minigene ratio, 48 h | AID 1487, 2009 | 200,000 compounds, 0.01% hits; active = well fitted inhibition curve with a large enough effect in the signal ratio, with a control signal flat, not every such curve was filed as active; inconclusive = small, poorly fitted or top-dose-only effect, or effect the other way, or a change in a side signal; the % refers to the signal ratio
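S3 HeLa cells stably expressing lamin A-EGFP splicing minigene plus DsRed2, 600 cells/well, 48 h compound exposure at 37C. Laser-scanning cytometry; analysed as GFP (500-530 nm)/RFP (575-640 nm) total intensity ratio; 0.5% DMSO vehicle.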
KDM4E inh = qHTS Assay for Inhibitors of Human Jumonji Domain Containing 2E (JMJD2E) | Lysine-specific demethylase 4E (Homo sapiens), B2RXH2 | Potency, µM (highest dose often 57.1 µM), hits mostly inhibitors | JMJD2E catalytic domain, FDH-coupled NADH fluorescence (FDH is formaldehyde dehydrogenase) | AID 2147, 2009 | 230,000 compounds, 1.6% hits; active = well fitted inhibition curve with a large enough effect, not every such curve was filed as active; inconclusive = small, poorly fitted or top-dose-only effect, or another doubt; inactive = no such curve, though single readings can be large or run the other way; also: nearly all actives have a fitted effect of over 50% in size
Tau FP inhib = qHTS for Inhibitors of Tau Fibril Formation, Fluorescence Polarization. Microtubule-associated protein tau (Homo sapiens), P10636. K18 P301L tau heparin fibrillization, Alexa594 FP, 6 h. Potency, µM (doses to about 57.7 µM), hits mostly inhibitors. 280,000 compounds, 0.39% hits. AID 1468, 2008; also: nearly all actives have a fitted effect of over 55% in size
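Quantitative HTS format: compounds meet 15 uM recombinant K18 P301L tau and Alexa 594-tau tracer in 100 mM sodium acetate pH 7; 20 uM heparin triggers fibrillization at 37 C over 6 hr; FP gives the signal.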
Tau fibril ThT = qHTS for Inhibitors of Tau Fibril Formation, Thioflavin T Binding. recombinant tau K18 P301L, heparin-induced fibrillization, ThT fluorescence. 270,000 compounds, 2.1% hits. Potency, µM (highest dose often 57.4 µM), hits mostly inhibitors. Microtubule-associated protein tau (Homo sapiens), P10636; also: nearly all actives have a fitted effect of over 55% in size
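K18 P301L tau (15 uM + 0.24 uM Alexa 594-tagged), heparin 20 uM, NaOAc pH 7, 6 h 37 C; ThT 30 uM, 1 h RT, ex 450/em 510 nm.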
Tau fluor counter = Counterscreen qHTS for Inhibitors of Tau Fibril Formation, Fluorescence Polarization; 280,000 compounds, 0.93% hits; Potency, µM (top dose mostly 57.7 µM); AID 1463, 2008; tau K18 P301L Alexa594 fluorescence, heparin fibrillization; also: nearly all actives have a fitted effect of over 55% in size
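Human tau K18 P301L (15 uM unlabeled, 0.24 uM Alexa 594-labeled) in 100 mM sodium acetate pH 7 with 20 uM heparin, 6 hr at 37 C. ThT 30 uM added, 1 hr ambient; Alexa 594 FP and total fluorescence read at 555/632 nm.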
CBFb-RUNX1 inh = qHTS Assay for Compounds Blocking the Interaction Between CBF-beta and RUNX1 for the Treatment of Acute Myeloid Leukemia; 230,000 tested, under 10 active; AlphaScreen CBFb-His/RUNX1-biotin binding, biochemical; AID 1477, 2009; Potency, µM (series often up to 59.8 µM), hits mostly inhibitors; Runt-related transcription factor 1 (Homo sapiens) + Core-binding factor subunit beta …
Target sequence (Q01196 whole entry, looked up): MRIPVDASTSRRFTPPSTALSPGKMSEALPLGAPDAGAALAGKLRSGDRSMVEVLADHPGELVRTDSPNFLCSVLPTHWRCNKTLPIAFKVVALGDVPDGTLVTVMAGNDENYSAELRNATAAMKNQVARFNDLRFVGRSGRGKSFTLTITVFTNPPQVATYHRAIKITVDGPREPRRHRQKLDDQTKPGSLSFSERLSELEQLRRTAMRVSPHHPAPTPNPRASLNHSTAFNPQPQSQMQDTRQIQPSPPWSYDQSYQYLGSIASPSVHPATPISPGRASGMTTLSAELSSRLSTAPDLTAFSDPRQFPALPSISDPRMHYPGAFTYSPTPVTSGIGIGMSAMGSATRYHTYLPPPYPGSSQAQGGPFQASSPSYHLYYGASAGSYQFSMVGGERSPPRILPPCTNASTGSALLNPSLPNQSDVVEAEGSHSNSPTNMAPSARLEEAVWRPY
Target sequence (Q13951 whole entry, looked up): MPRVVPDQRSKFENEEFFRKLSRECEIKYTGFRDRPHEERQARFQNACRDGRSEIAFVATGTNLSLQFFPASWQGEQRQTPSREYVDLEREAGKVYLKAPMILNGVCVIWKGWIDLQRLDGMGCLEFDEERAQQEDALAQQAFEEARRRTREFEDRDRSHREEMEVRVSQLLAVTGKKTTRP
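Proteins preincubated together for 20 min at RT before compound addition; 15 min later, nickel and streptavidin beads were added and left 90 min prior to AlphaScreen measurement.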
A number is an active result; [ ] = another dose, or the depositor's remark. Unless noted, calls follow the shape of the dose curve; as a rule, active = well fitted curve in the direction sought with a large enough effect; inconclusive = small, poorly fitted or top-dose-only effect, or another doubt; inactive = no such curve, though single readings can be large; an effect the other way counts as inactive or inconclusive.

Results for COc1cccc(N2CCN(Cc3ccc(Cl)cc3)CC2)c1 ?
LMNA splice mod: inactive; KDM4E inh: 20µM; Tau FP inhib: inactive; Tau fibril ThT: inactive; Tau fluor counter: inactive; CBFb-RUNX1 inh: inconclusive

What do the screens show for `Cc1ccc2ccccc2c1NC(=O)CNC1CCCCC1`?
LMNA splice mod: inactive; KDM4E inh: inactive; Tau FP inhib: inactive; Tau fibril ThT: inactive; Tau fluor counter: inactive; CBFb-RUNX1 inh: inactive

How did Oc1c(Br)cc(Br)cc1Oc1ccc(Br)cc1Br do in these assays?
LMNA splice mod: inconclusive; KDM4E inh: inactive; Tau FP inhib: inconclusive; Tau fibril ThT: 32µM; Tau fluor counter: inconclusive; CBFb-RUNX1 inh: inconclusive

How did O=c1c(O)c(-c2ccc(O)c(O)c2)oc2c(O)c(O)cc(O)c12 do in these assays?
KDM4E inh: 2.8µM; Tau FP inhib: 7.9µM; Tau fibril ThT: 3.5µM; Tau fluor counter: inconclusive; CBFb-RUNX1 inh: inactive

How did COc1ccc(-n2[nH]c3c4c(ncc3c2=O)CCCCC4)cc1 do in these assays?
Tau FP inhib: inconclusive; Tau fibril ThT: inconclusive; Tau fluor counter: inactive; CBFb-RUNX1 inh: inactive

How did COc1cc(NC(=O)c2cc3cc4ccc(C)cc4nc3o2)cc(OC)c1OC do in these assays?
Tau FP inhib: inactive; Tau fibril ThT: inconclusive; Tau fluor counter: inactive

What do the screens show for `Nc1cc(Cl)c2nonc2c1[N+](=O)[O-]`?
LMNA splice mod: inconclusive; KDM4E inh: inactive; Tau FP inhib: inactive; Tau fibril ThT: 11µM; Tau fluor counter: inconclusive; CBFb-RUNX1 inh: inactive

How did CCOc1cc2[nH]c(=O)n(CCCC(=O)N3CCN(c4cccc(Cl)c4)CC3)c(=O)c2cc1OCC do in these assays?
LMNA splice mod: inactive; Tau FP inhib: inactive; Tau fibril ThT: inconclusive; Tau fluor counter: inactive

What do the screens show for `CC(C)c1ccc(Cc2cnc(NC(=O)c3ccc4c(c3)CC(c3ccccc3)OC4=O)s2)cc1` (stereo not given)?
Tau FP inhib: inconclusive; Tau fibril ThT: inactive; Tau fluor counter: inactive

Results for Cc1cc(O)cc2c1O[C@](C)(CCC[C@H](C)CCC[C@H](C)CCCC(C)C)CC2 ?
LMNA splice mod: inconclusive; CBFb-RUNX1 inh: inactive

Results for COc1cccc(N2CCN(Cc3cccc(Cl)c3)CC2)c1 ?
LMNA splice mod: inactive; KDM4E inh: inactive; Tau FP inhib: inactive; Tau fibril ThT: inconclusive; Tau fluor counter: inactive; CBFb-RUNX1 inh: inactive

What do the screens show for `CCN(CC)c1ccc(/C=C/[N+](=O)[O-])cc1`?
LMNA splice mod: inconclusive; KDM4E inh: inactive; Tau FP inhib: inactive; Tau fibril ThT: 16µM; Tau fluor counter: inconclusive; CBFb-RUNX1 inh: inactive

How did COc1cc2c(c3oc4cccc(O)c4c(=O)c13)C1C=CO[C@@H]1O2 (stereo not given in full) do in these assays?
CBFb-RUNX1 inh: inactive

How did COc1ccc(-c2nnc3n2N(C(C)=O)C(c2ccc(Cl)c(Cl)c2)=C(C(C)=O)S3)cc1 do in these assays?
LMNA splice mod: inactive; Tau FP inhib: inactive; Tau fibril ThT: inconclusive; Tau fluor counter: inactive

What do the screens show for `C/C1=C\[C@@H](C)C/C=C/[C@H]2[C@@H]3O[C@]3(C)[C@@H](C)[C@H]3[C@H](Cc4c[nH]c5ccccc45)NC(=O)[C@]32C(=O)/C=C/C(=O)[C@@H]1O`?
KDM4E inh: inactive; Tau FP inhib: inactive; Tau fibril ThT: 0.89µM; Tau fluor counter: inconclusive; CBFb-RUNX1 inh: inactive

How did COc1cc(/C=C/[N+](=O)[O-])ccc1O do in these assays?
LMNA splice mod: inconclusive; KDM4E inh: inactive; Tau FP inhib: inactive; Tau fibril ThT: inconclusive; Tau fluor counter: inactive; CBFb-RUNX1 inh: inactive[2.36 µM]

What do the screens show for `CCOc1ccc(-n2c(O)c(N=Nc3c(C)n(C)n(-c4ccccc4)c3=O)c(=O)[nH]c2=O)cc1`?
KDM4E inh: 7.9µM; Tau FP inhib: inactive; Tau fibril ThT: inconclusive; Tau fluor counter: inactive; CBFb-RUNX1 inh: inactive

How did Cc1ccc2cc3c(ccc4ccccc43)c3c2c1CC3 do in these assays?
Tau FP inhib: inconclusive; Tau fibril ThT: 16µM; Tau fluor counter: inactive; CBFb-RUNX1 inh: inactive

How did O=C(O)c1cc(O)c(O)c(O)c1 do in these assays?
LMNA splice mod: inconclusive; KDM4E inh: 0.35µM; Tau FP inhib: 2µM; Tau fibril ThT: 1.3µM; Tau fluor counter: 4µM[quencher]; CBFb-RUNX1 inh: inactive
